Source: PubChem BioAssay
Sfp PPTase inh: qHTS Assay for Inhibitors of Bacillus subtilis Sfp phosphopantetheinyl transferase (PPTase); Biochemical Sfp PPTase activity, qHTS; 310,000 compounds, 3.5% hits; Potency, µM, inactives show largest response in the series, negative = inhibition, most hits filed as inhibitors; AID 1490, 2009;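 also: the enzyme is Sfp with the accession as filed and its product quenches rhodamine fluorescence; potency is read from the fitted curve at half-maximal effect; 0% = enzyme reaction without inhibitor and -100% = no enzyme wells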
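With Hepes-Na pH 7.6 buffer containing 10 mM MgCl2, Sfp (15 nM) modified BHQ-2-YbbR (12.5 uM) using rhodamine-CoA (5 uM). Two reads 30 minutes apart at 525/598 nm yielded each well's rate.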
Giardia killer: Small Molecules that selectively kill Giardia lamblia: qHTS; Giardia lamblia trophozoite viability; activity change, % at 7.66 µM, hits read low; 340,000 compounds, 0.15% hits; AID 540267, 2011; in the data active = activity change below about -80%; inconclusive = between about -30% and that limit;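 also: parasites exposed to compound for two days anaerobically before the ATP read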
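ATP-content bioluminescence gauges trophozoite survival. Cells (100/well) receive compound and incubate anaerobically for 48 hrs at 37 deg C; detection reagent follows for 15-30 min at room temperature.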
ELG1 DNA repair: qHTS screen for small molecules that inhibit ELG1-dependent DNA repair in human embryonic kidney (HEK293T) cells expressing luciferase-tagged ELG1; Potency, µM (series often up to 46.1 µM), for the others: at the highest dose activity change, negative = inhibition, hits mostly inhibitors; 330,000 compounds, 2.3% hits; HEK293T ELG1-luciferase reporter, luminescence, 16 h; DNA damage induced by 5-fluorouridine; also: potency is read from the fitted curve at half-maximal effect; nearly all actives have a fitted effect of over 55% in size
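5-Fluorouridine DNA damage + compound/DMSO, 2,000 cells/well, 16 h, 37 °C/5% CO2. ONE-Glo, 30 min RT, luminescence. Readout = decrease in reporter signal.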
Coupling enz: qHTS Assay for Inhibitors of Fructose-1,6-bisphosphate Aldolase from Giardia Lamblia: Coupling assay counterscreen; coupling enzyme system counterscreen, AmpLite Red fluorescence; activity change, negative = inhibition, % at 58.2 µM, hits read low; 290,000 compounds, 0.67% hits; in the data active = activity change below about -30%
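Final compound at 57.5 uM, incubated 10 min at RT with coupling enzyme reagent (glyceraldehyde-3-phosphate), then 20 min with substrate and AmpLite Red detection. Fluorescence read at 525/598 nm; tests interference with the coupling assay, not aldolase inhibition.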
* marks the source's active call; other numbers are inactive results; ? = inconclusive; nt = no result shown. In the library only some 5.5% were active in any assay of this set; here they are far more common. Unless noted, calls follow the shape of the dose curve; as a rule, active = well fitted curve in the direction sought with a large enough effect; inconclusive = small, poorly fitted or top-dose-only effect, or another doubt; inactive = no such curve, though single readings can be large; an effect the other way counts as inactive or inconclusive. Unless noted, % is scaled to controls: 0 for no effect and ±100 for the full control effect.

SMILES	Sfp PPTase inh	Giardia killer	ELG1 DNA repair	Coupling enz
C=CCNC(=S)Nc1cccc2ccccc12	79µM*	9	0%	-51*
Cc1cnc(CNc2ccnc(-c3ccccc3C)n2)cn1	10%	nt	nt	7
CC(C)NC(=O)Cn1cc(S(=O)(=O)N2CCCC2)c(S(=O)(=O)N2CCCC2)c1	5%	2	21%	-1
CC(=O)Nc1ccc(-c2sc(Nc3cccc4ccccc34)n[n+]2-c2ccccc2)cc1	-24%	-7	14%	-1
Cn1nc(C(F)(F)F)c(C#N)c1N1CCN(c2ccc(F)cc2)CC1	7%	-3	10µM*	-1
O=C(Cn1c(=O)oc2ccc(Cl)cc21)Nc1ccon1	5%	27	22%	1
N#C/C(=C/c1ccc(N2CCCCCC2)o1)c1ccc(F)cc1	nt	-1	nt	nt
C[C@@H](C(=O)Nc1ccc2ccccc2c1)[C@H]1C[C@]1(C)[C@H](NC(=O)c1cccnc1)c1ccccc1	27%	2	18µM*	0
Cc1cc(C)c(S(=O)(=O)Nc2cc(SCC(=O)O)c(O)c3ccccc23)cc1C	8.9µM*	21	-7%	-53*
CC(=O)Nc1ccc(C(=O)Nc2nc(-c3ccccn3)cs2)cc1	16µM*	3	?	-21
COCC(=O)N1CCC2(CC1)CCN(c1ccccc1)CC2	7%	nt	nt	0
O=C(CCCN1C(=O)c2cccc3cccc(c23)C1=O)N1CCN(c2ccccc2O)CC1	1%	-8	10µM*	-4
COc1ccc(C(=O)CSc2cc(C)nc(SCC(=O)c3ccc(C)cc3)n2)cc1	7%	-1	5.2µM*	-3
COc1ccc(OCC2CC3C(CCC(C)C3c3ccc(Br)cc3)C(=O)O2)cc1 (configuration not stated)	12%	nt	nt	-1
CC(=O)N(C)C1=C(N2CCOCC2)C(=O)c2ccccc2C1=O	5%	-26	?	-56*
Cc1cc(C)cc(NC(=S)/N=C(\N)Nc2nc(C)c3ccccc3n2)c1	12%	0	18µM*	-2
O=C1Nc2cc(C(=O)N3CCN(c4ccccn4)CC3)ccc2S/C1=C\c1ccccc1	-8%	5	18µM*	nt
COc1ccc(C(NC(=O)c2ccco2)c2ccc(OC)c(OC)c2)cc1 (configuration not stated)	4%	-2	-2%	6
CNCC(=O)Nc1ccc(OC(F)(F)F)cc1	-1%	?	22%	5
O=C(COc1ccccc1Cl)Nc1ccc(S(=O)(=O)Nc2ccccn2)cc1	-7%	33	-29%	4
O=C(c1cccc(S(=O)(=O)NCCOc2ccccc2)c1)N1CCN(c2ncccn2)CC1	2%	-6	23µM*	0
O=C(NC1CC2CCCC(C1)N2Cc1ccccc1)c1ccc([N+](=O)[O-])cc1 (configuration not stated)	17%	-1	-1%	0
C/C1=C2N=C(/C=C3N=C(/C(C)=C4\[N-]C(C)(C5N=C1C(C)(CCC(=O)NCC(C)OP(=O)([O-])O[C@H]1C(O)C(n6cnc7cc(C)c(C)cc76)O[C@@H]1CO)C5CC(N)=O)C(C)(CC(N)=O)C4CCC(N)=O)C(C)(CC(N)=O)C\3CCC(N)=O)C(C)(C)C/2CCC(N)=O.[CH2-]C1OC(n2cnc3c(N)ncnc32)C(O)C1O.[Co] (some centres not stated)	12%	nt	nt	-24
COc1ccc(-c2cc(C(=O)N3CCN(c4ncccn4)CC3)c3ccccc3n2)c(OC)c1	-2%	-28	9.2µM*	-1
COc1ccc(NC(=O)c2cn(C)c(=O)c3cc(OC)c(OC)cc23)c(OC)c1	12%	-11	-18%	-1
SMILES	Sfp PPTase inh	Giardia killer	ELG1 DNA repair	Coupling enz
CC(C)CC(=O)N1CCN(Cc2ccccc2[N+](=O)[O-])CC1	56µM*	-7	11%	-1
CC1CCCCC1NC(=O)c1ccc(NC2=NC3CS(=O)(=O)CC3S2)cc1 (configuration not stated)	4%	16	-3%	nt
CC(C)(C)c1ccc(C(=O)Nc2nnc(SCC(=O)NCC3CCCO3)s2)cc1 (configuration not stated)	17%	-93*	?	nt
CC[n+]1c(C)sc2c(C)cc(C)cc21	?	18	7%	3
CCOC(=O)N1CCN(CC(O)COCC2=CCC3CC2C3(C)C)CC1 (configuration not stated)	79µM*	21	6%	-3
O=c1[nH]cc(I)cc1I	22µM*	9	-4%	-3
Cn1cnnc1SCC(=O)Nc1sc2c(c1C#N)CCCCC2	50µM*	6	?	-42*
O=C(c1ccc(-c2ccccc2)cc1)N1CCN(c2ncccn2)CC1	-6%	1	-9%	-75*
CS(=O)(=O)Nc1cccc(-c2ccc3ncnc(NCCN4CCOCC4)c3c2)c1	34%	nt	nt	0
O=C(Nc1cccc(-c2csc(Nc3ccc(Cl)cc3)n2)c1)c1ccccc1	8%	11	?	-1
NC(N)=N/N=C/c1ccc(OCc2ccccc2)cc1	-15%	7	?	-3
O=C(O)CN1C(=O)S/C(=C\c2cccnc2)C1=O	56µM*	-25	9%	8
Cc1csc2nc(CSc3nc4ccccc4o3)cn12	56µM*	13	?	-51*
C=CCn1c(=NC(=O)c2sc3ccccc3c2Cl)sc2cc(S(N)(=O)=O)ccc21	-10%	15	9%	5
CCN(CC(=O)Nc1c(F)cccc1F)C(=O)/C=C/c1cn(Cc2ccccc2)nc1-c1cccnc1	19%	-10	?	nt
NC(=O)C(OC(=O)CNC(=O)C1CCCCC1)c1ccccc1 (configuration not stated)	nt	9	nt	nt
CSc1ccc(C2C(C#N)=C(N)N(c3ccccc3)C3=C2C(=O)CCC3)cc1 (configuration not stated)	-24%	7	-8%	-8
CCc1ccc(C(=O)NNC(=O)c2ccc(OCC(=O)N3CCOCC3)c(OC)c2)cc1	nt	-26	?	nt
O=C(Nc1cccc(S(=O)(=O)N2CCCCC2)c1)c1ccc([N+](=O)[O-])o1	12%	-96*	?	-6
COc1ccc(NC(=O)C(C)N2c3cccc4cccc(c34)S2(=O)=O)cc1OC (configuration not stated)	1%	5	7.3µM*	5
CC(NC(=O)OCc1ccccc1)C(=O)Oc1cc2oc(=O)cc(-c3ccccc3)c2cc1Cl (configuration not stated)	20%	8	21µM*	14
CC(C)c1ccc(NC(=O)C2CCN(S(=O)(=O)c3ccc4c(c3)C(C)(C)C(=O)N4C)CC2)cc1	21%	-2	?	-3
COc1ccc2c(C)nc(N/C(N)=N/S(=O)(=O)c3ccc(C)cc3)nc2c1	13%	11	?	3
C=CC[C@@H]1C=C[C@H](ON=C(C)C)[C@H](CO)O1	-6%	nt	nt	0
O=C(NC(=S)Nc1ccccn1)c1ccco1	56µM*	-5	?	1
COc1ccc(Br)cc1C(=O)NC(=S)Nc1ccc(Cl)c(C(=O)O)c1	45µM*	-6	5%	8
O=C(NCCc1ccccc1)/C(=C/c1ccco1)c1ccccc1	6.3µM*	-5	-3%	-8
O=C(CCCN1C(=O)/C(=C/c2cccs2)SC1=S)Nc1ccc(O)c(C(=O)O)c1	?	nt	6%	18
Cc1ccc(NS(=O)(=O)c2cc(NC(=O)c3ccc4c(c3)NC(=O)CS4)ccc2Cl)c(C)c1	16µM*	-7	23µM*	-3
